# Data from article PMC11006913.
# Positions count from the first letter of the chain named.
# Tests used:
# Test in all cases: PBM; 200 nM protein, PBS
# Settings in all cases: dsDNA, one strand shown
# SIX6 [1] = target: T1, SIX6 (Homo sapiens, UniProt O95475 114-200, L167I)
# T1 sequence: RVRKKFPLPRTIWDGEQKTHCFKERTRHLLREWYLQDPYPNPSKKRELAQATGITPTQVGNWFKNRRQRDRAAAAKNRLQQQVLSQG
# SIX6 [2] = target: T2, SIX6 (Homo sapiens, UniProt O95475 114-200, L143V)
# T2 sequence: T1 sequence with L30V, I54L
# SIX6 [3] = target: T3, SIX6 (Homo sapiens, UniProt O95475 114-200, H141N)
# T3 sequence: T1 sequence with H28N, I54L
# SIX6 [4] = target: T4, SIX6 (Homo sapiens, UniProt O95475 114-200, T165P)
# T4 sequence: T1 sequence with T52P, I54L
# SIX6 [5] = target: T5, SIX6 (Homo sapiens, UniProt O95475 114-200, L167M)
# T5 sequence: T1 sequence with I54M
# SIX6 [6] = target: T6, SIX6 (Homo sapiens, UniProt O95475 114-200, L143M)
# T6 sequence: T1 sequence with L30M, I54L
# SIX6 [7] = target: T7, SIX6 (Homo sapiens, UniProt O95475 114-200, L143I)
# T7 sequence: T1 sequence with L30I, I54L
# SIX6 [8] = target: T8, SIX6 (Homo sapiens, UniProt O95475 114-200, T165G)
# T8 sequence: T1 sequence with T52G, I54L
# SIX6 [9] = target: T9, SIX6 (Homo sapiens, UniProt O95475 114-200, T139Q)
# T9 sequence: T1 sequence with T26Q, I54L
# SIX6 [10] = target: T10, SIX6 (Homo sapiens, UniProt O95475 114-200, T165A)
# T10 sequence: T1 sequence with T52A, I54L
# SIX6 [11] = target: T11, SIX6 (Homo sapiens, UniProt O95475 114-200, L167V)
# T11 sequence: T1 sequence with I54V
# SIX6 [12] = target: T12, SIX6 (Homo sapiens, UniProt O95475 114-200)
# T12 sequence: T1 sequence with I54L
# SIX6 [13] = target: T13, SIX6 (Homo sapiens, UniProt O95475 114-200, T165I)
# T13 sequence: T1 sequence with T52I, I54L
Sequence,binding signal (SIX6 [1]),binding signal (SIX6 [2]),binding signal (SIX6 [3]),binding signal (SIX6 [4]),binding signal (SIX6 [5]),binding signal (SIX6 [6]),binding signal (SIX6 [7]),binding signal (SIX6 [8]),binding signal (SIX6 [9]),binding signal (SIX6 [10]),binding signal (SIX6 [11]),binding signal (SIX6 [12]),binding signal (SIX6 [13])
ACATATCA,"11.3 upbm affinity estimate (log intensity, higher = more binding, comparable within an allelic series)","10.4 upbm affinity estimate (log intensity, higher = more binding, comparable within an allelic series)","11.3 upbm affinity estimate (log intensity, higher = more binding, comparable within an allelic series)","9.99 upbm affinity estimate (log intensity, higher = more binding, comparable within an allelic series)","10.7 upbm affinity estimate (log intensity, higher = more binding, comparable within an allelic series)","11.1 upbm affinity estimate (log intensity, higher = more binding, comparable within an allelic series)","10.4 upbm affinity estimate (log intensity, higher = more binding, comparable within an allelic series)","11.3 upbm affinity estimate (log intensity, higher = more binding, comparable within an allelic series)","11.3 upbm affinity estimate (log intensity, higher = more binding, comparable within an allelic series)","11.2 upbm affinity estimate (log intensity, higher = more binding, comparable within an allelic series)","11.1 upbm affinity estimate (log intensity, higher = more binding, comparable within an allelic series)","11.1 upbm affinity estimate (log intensity, higher = more binding, comparable within an allelic series)","11.1 upbm affinity estimate (log intensity, higher = more binding, comparable within an allelic series)"
AGCGGCGC,"8.85 upbm affinity estimate (log intensity, higher = more binding, comparable within an allelic series)","8.89 upbm affinity estimate (log intensity, higher = more binding, comparable within an allelic series)","8.85 upbm affinity estimate (log intensity, higher = more binding, comparable within an allelic series)","8.89 upbm affinity estimate (log intensity, higher = more binding, comparable within an allelic series)","8.88 upbm affinity estimate (log intensity, higher = more binding, comparable within an allelic series)","8.98 upbm affinity estimate (log intensity, higher = more binding, comparable within an allelic series)","8.84 upbm affinity estimate (log intensity, higher = more binding, comparable within an allelic series)","8.81 upbm affinity estimate (log intensity, higher = more binding, comparable within an allelic series)","8.91 upbm affinity estimate (log intensity, higher = more binding, comparable within an allelic series)","8.86 upbm affinity estimate (log intensity, higher = more binding, comparable within an allelic series)","8.82 upbm affinity estimate (log intensity, higher = more binding, comparable within an allelic series)","8.72 upbm affinity estimate (log intensity, higher = more binding, comparable within an allelic series)","8.83 upbm affinity estimate (log intensity, higher = more binding, comparable within an allelic series)"
ATATCCCC,"10.9 upbm affinity estimate (log intensity, higher = more binding, comparable within an allelic series)","10.3 upbm affinity estimate (log intensity, higher = more binding, comparable within an allelic series)","10.9 upbm affinity estimate (log intensity, higher = more binding, comparable within an allelic series)","9.7 upbm affinity estimate (log intensity, higher = more binding, comparable within an allelic series)","10.9 upbm affinity estimate (log intensity, higher = more binding, comparable within an allelic series)","10.9 upbm affinity estimate (log intensity, higher = more binding, comparable within an allelic series)","10.3 upbm affinity estimate (log intensity, higher = more binding, comparable within an allelic series)","10.9 upbm affinity estimate (log intensity, higher = more binding, comparable within an allelic series)","10.9 upbm affinity estimate (log intensity, higher = more binding, comparable within an allelic series)","10.8 upbm affinity estimate (log intensity, higher = more binding, comparable within an allelic series)","10.7 upbm affinity estimate (log intensity, higher = more binding, comparable within an allelic series)","10.9 upbm affinity estimate (log intensity, higher = more binding, comparable within an allelic series)","10.9 upbm affinity estimate (log intensity, higher = more binding, comparable within an allelic series)"
GCAGTGGC,"8.87 upbm affinity estimate (log intensity, higher = more binding, comparable within an allelic series)","8.89 upbm affinity estimate (log intensity, higher = more binding, comparable within an allelic series)","8.95 upbm affinity estimate (log intensity, higher = more binding, comparable within an allelic series)","8.89 upbm affinity estimate (log intensity, higher = more binding, comparable within an allelic series)","8.96 upbm affinity estimate (log intensity, higher = more binding, comparable within an allelic series)","8.94 upbm affinity estimate (log intensity, higher = more binding, comparable within an allelic series)","8.96 upbm affinity estimate (log intensity, higher = more binding, comparable within an allelic series)","8.99 upbm affinity estimate (log intensity, higher = more binding, comparable within an allelic series)","8.93 upbm affinity estimate (log intensity, higher = more binding, comparable within an allelic series)","8.93 upbm affinity estimate (log intensity, higher = more binding, comparable within an allelic series)","8.89 upbm affinity estimate (log intensity, higher = more binding, comparable within an allelic series)","8.98 upbm affinity estimate (log intensity, higher = more binding, comparable within an allelic series)","8.94 upbm affinity estimate (log intensity, higher = more binding, comparable within an allelic series)"
GGTATCAC,"11.6 upbm affinity estimate (log intensity, higher = more binding, comparable within an allelic series)","10.5 upbm affinity estimate (log intensity, higher = more binding, comparable within an allelic series)","11.6 upbm affinity estimate (log intensity, higher = more binding, comparable within an allelic series)","9.55 upbm affinity estimate (log intensity, higher = more binding, comparable within an allelic series)","10.9 upbm affinity estimate (log intensity, higher = more binding, comparable within an allelic series)","11.2 upbm affinity estimate (log intensity, higher = more binding, comparable within an allelic series)","10.6 upbm affinity estimate (log intensity, higher = more binding, comparable within an allelic series)","11.8 upbm affinity estimate (log intensity, higher = more binding, comparable within an allelic series)","11.6 upbm affinity estimate (log intensity, higher = more binding, comparable within an allelic series)","11.6 upbm affinity estimate (log intensity, higher = more binding, comparable within an allelic series)","11.4 upbm affinity estimate (log intensity, higher = more binding, comparable within an allelic series)","11.3 upbm affinity estimate (log intensity, higher = more binding, comparable within an allelic series)","11.4 upbm affinity estimate (log intensity, higher = more binding, comparable within an allelic series)"
